Screening data from PubChem BioAssay.
Pf growth 48h – inhibits P. falciparum growth in the first generation, 48 h | P. falciparum luciferase growth in erythrocytes, 48 h | Potency, µM (highest dose often 28.7 µM), inactives show at the highest dose activity change, negative = inhibition, most hits filed as inhibitors | 5.9% of 310,000 active; note: potency is the fitted concentration of half-maximal effect; % is set by controls: 0 for no effect and ±100 for the full control effect
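Read-out is firefly luciferase luminescence from an integrated reporter in P. falciparum, so falling signal marks reduced parasite growth. Infected erythrocytes were at 2% hematocrit and 0.1% parasitemia (final) in Albumax-supplemented RPMI 1640.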
SARS PLpro yeast – inhibitors of SARS-CoV papain-like protease in yeast | S. cerevisiae expressing SARS-CoV PLpro, growth rescue | Potency, µM (top dose mostly 32.9 µM), for the others: at the top dose activity, positive = growth rescue, most hits filed as activators | 0.19% of 330,000 active | AID 485353; calls by dose curve; note: potency is the fitted concentration of half-maximal effect; 0% is about no effect; nearly all actives have a fitted effect of over 55% in size
AMA1 RON2 block – inhibitors of Plasmodium falciparum AMA1-RON2 interaction; AlphaScreen AMA1-biotinylated RON2 peptide binding; Potency, µM (doses to about 58.2 µM), without a hit: at the top dose activity change, negative = inhibition, actives largely listed as inhibitors; 0.2% of 360,000 active; AID 720542;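 note: potency is the fitted concentration of half-maximal effect; 0% = vehicle wells and -100% = peptide control; nearly all actives have a fitted effect of over 45% in size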
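AMA1 (3D7) with his tag at 25 nM final met compounds first, then biotinylated RON2 peptide at 25 nM; detection used donor plus acceptor beads, 10 µg/mL apiece, read by AlphaScreen after 30 min at room temperature.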
Shiga toxin inh – Shiga toxin inhibition | Vero cells, Shiga toxin protein synthesis inhibition reporter | inhibition, % at 38.7 µM | 9.2% of 290,000 active | AID 2315; in the data active = inhibition mostly above about 28%, no sharp cut-off; inactive = mostly below about 43%; note: 0% is about no effect
CHX counter – counter-screen for Shiga toxin inhibitors: cycloheximide protein synthesis inhibition; cell reporter, cycloheximide protein synthesis inhibition counterscreen; max response, %; 12% of 300,000 active; in the data active = max response mostly above about 13%, no sharp cut-off; inactive = mostly below about 14%; note: read at 38.3 µM for the half of the compounds with a filed dose; 0% is about no effect
Pf growth 96h – P. falciparum growth inhibition at 96 hour, primary screen for plastid delayed-death inhibitors. P. falciparum luciferase reporter growth, 96 h. Potency, µM (highest dose often 28.7 µM), inactives show top-dose activity change, negative = inhibition, most hits filed as inhibitors. 6.9% of 320,000 active. AID 504834; note: potency is the fitted concentration of half-maximal effect; % is set by controls: 0 for no effect and ±100 for the full control effect
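P. falciparum expressing integrated firefly luciferase, in erythrocytes at 2% hematocrit, 0.05% parasitemia, incubated with compounds 96 h at 37 C, 5% CO2. Growth inhibition read as loss of luminescence; two-generation exposure targets delayed-death apicoplast inhibitors.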
Numbers without * were called inactive; ? = inconclusive; / = no result shown; [ ] = another dose, or the depositor's remark. Compounds with a hit are over-represented: about 19% of the library has one in this group of screens. Unless noted, calls come from the whole dose curve; as a rule, active = well fitted curve in the direction sought with a large enough effect; inconclusive = small, poorly fitted or top-dose-only effect, or another doubt; inactive = no such curve, though single readings can be large; an effect the other way counts as inactive or inconclusive.

SMILES	Pf growth 48h	SARS PLpro yeast	AMA1 RON2 block	Shiga toxin inh	CHX counter	Pf growth 96h
CCc1cccc(CC)c1-n1c(SCC(=O)N2CCc3ccccc3C2)nnc1-c1cccnc1	11.7µM*	-3.5%	-4.5%[11.6 µM]	-13.0	-6.0	6.57µM*
COC(=O)c1ccccc1NC(=O)Cn1nnc(-c2ccc(OC)cc2)n1	-17.7%	2.5%	-0.6%	-1.9	-2.2	0.586µM*
CCc1cccc(NC(=O)CCNS(=O)(=O)c2cc(Br)cnc2N)c1	13.1µM*	29.6%	-12.2%	-6.5	-5.1	39.9%
Cc1ccnc2nc(C(=O)Nc3nnc(CC(C)C)s3)nn12	/	14.3%	12.5%	25.2	8.6	30.0%
CC1=C(C(=O)Nc2ccc(F)c(F)c2)C(c2cccs2)NC(=S)N1 (stereo unspecified)	-2.8%	-8.0%	2.7%	1.5	-3.6	13.5%
Cc1ccc(SCC(=O)Nc2ccccc2C(=O)O)cc1	59.2%	-1.0%	10.4%	116.6*	28.8*	/
COCCNC(=O)c1cc(-c2ccccc2C)n(CC2CC(c3cccc([N+](=O)[O-])c3)=NO2)n1 (stereo unspecified)	/	-5.4%	-0.6%	/	/	/
COc1ccc(C2CC(=O)N(CC(=O)NCC3CCCO3)c3ccccc3S2)cc1OC (stereo unspecified)	?	0.1%	-1.4%	18.2	24.6*	?
O=C1C(=O)N(C2CCCC2)C(=O)N1Cc1c(F)cccc1Cl	13.3%	0.0%	5.7%	22.7	-4.1	-11.4%
COc1ccc(C(=O)NCCn2ccc3ccccc32)cc1OC	1.6%	-6.8%	0.0%	23.0	17.6*	1.0%
COc1ccccc1N=C1SC(C(=O)Nc2ccc(F)cc2)CC(=O)N1C (stereo unspecified)	10.4µM*	4.5%	-8.3%	-0.2	-3.4	?
Cc1ccc(Cl)cc1N1CCN(C(=O)CCS(=O)(=O)c2ccc3c(c2)NC(=O)CO3)CC1	-14.5%	-4.8%	-5.8%	18.0	-4.2	20.3%
CN=Cc1cc(-c2ccccc2)sc1O	75.3%	-9.2%	5.1%	40.4*	40.0*	?
CCCSc1ncc(Cl)c(C(=O)Nc2ccc(S(=O)(=O)Nc3ncccn3)cc2)n1	24.3%	7.1%	-16.6%	28.5	3.6	34.8%
O=C1Nc2ccccc2Cc2ccccc21	/	/	-7.7%	/	/	/
COc1ccc(CN2CCN(c3nc4ccccc4s3)CC2)cc1	48.2%	1.5%	-6.9%	20.7	15.7	38.4%
CC(C)NCCCOc1ccc(Cl)cc1Br	?	5.1%	7.3%	36.4*	30.8*	?
ClCC1NCC(c2ccccc2Cl)c2c1[nH]c1ccccc21 (stereo unspecified)	?	-1.7%	-1.5%	-6.0	-2.3	?
OC(c1cc(C(F)(F)F)nc2c(Cl)cc(Cl)cc12)C1CCCCN1 (stereo unspecified)	0.0131µM*	-1.8%	?	-14.6	-5.4	0.0033µM*
COc1cc(/C=N/NC(=O)c2ccccn2)ccc1OC(=O)c1cccs1	50.7%	-5.8%	40.9%	66.8*	36.5*	?
O=C(N/N=C/c1cccc(F)c1)c1c(O)c2ccccc2[nH]c1=O	17.5%	-47.9%	61.6%	-7.3	-4.2	-12.9%
CC(C)(C)OC(=O)N1CCCC(C(=O)Nc2ccc(C(=O)N3CCOCC3)cc2)C1 (stereo unspecified)	/	-9.3%	-15.3%	/	/	/
O=C(CN(C(=O)Cn1nnc(-c2cccs2)n1)c1ccc2c(c1)OCCO2)NC1CCCCC1	-21.6%	1.6%	-1.1%	56.2*	32.1*	-8.0%
COC(=O)/C(=C\C(=O)c1ccccc1)Nc1ccc(OC)cc1	110.5%	-0.5%	-13.4%	58.2*	50.3*	126.9%
C[C@@H]1CCCCO[C@H](CN(C)S(=O)(=O)c2ccc(F)cc2)[C@@H](C)CN([C@H](C)CO)C(=O)c2cc(NC(=O)Nc3ccc(C(F)(F)F)cc3)ccc2O1	/	/	-6.2%	/	/	/
SMILES	Pf growth 48h	SARS PLpro yeast	AMA1 RON2 block	Shiga toxin inh	CHX counter	Pf growth 96h
COc1ccc(OCCN2C(=O)c3cccc(N)c3C2=O)cc1	94.9%	-3.0%	11.7%	73.9*	31.6*	127.3%
Cc1cccc(NC(=S)NC(=O)c2ccco2)c1C	38.2%	1.0%	12.0%	14.4	31.6	11.4%
COc1ccc(C(=O)C2CCCN(S(=O)(=O)c3ccc(C(C)=O)cc3)C2)c(C)c1 (stereo unspecified)	5.0%	-2.2%	-3.8%	1.3	11.5	-0.5%
Cc1ccc(Oc2nccc(-c3ccc(Cl)cc3)n2)cc1	15.0%	2.5%	21.1%	9.4	9.3	-17.8%
CCCCn1c(N)c(N(CC(C)C)C(=O)CSc2ccccc2C)c(=O)[nH]c1=O	2.4%	-0.2%	-1.8%	/	/	?
COCCn1c(CNc2ccc(F)cc2)nnc1SCC(=O)Nc1ccc(OC)cc1OC	-25.4%	/	-15.6%	3.0	-3.4	/
O=C(CCCCCN1C(=O)[C@@H]2Cc3ccccc3CN2C1=O)Nc1ccccc1Cl	?	-0.5%	56.1%	29.8	29.6*	?
COc1ccc(-c2cc3ccccc3nc2N)cc1OC	1.0%[0.00184 µM]	0.0%	0.0%	4.3	0.6	?
CC1CCCC/C1=N/Nc1ccc([N+](=O)[O-])cc1[N+](=O)[O-] (stereo unspecified)	/	2.8%	-18.6%	30.3	-4.6	236.7%
Oc1ccc(C2=CSC3=NCCN23)cc1O	9.28µM*	-0.3%	-24.3%	-3.6	-4.3	36.6%
N#Cc1ccc(-c2csc(NC(=O)c3ccc(N4C(=O)CCC4=O)cc3)n2)cc1	5.0%	-0.3%	6.4%	-4.8	6.6	-0.7%
Cc1ccc(CNC(=O)CSc2nc3ccsc3c(=O)n2NC(=O)c2ccccc2)cc1	59.5%	5.1%	34.2%	31.7	2.9	36.8%
O=C(NCC(=O)N(c1cccc(F)c1)C(C(=O)NC1CCCC1)c1cccnc1)c1cccs1 (stereo unspecified)	3.7%	-1.7%	4.6%	-6.8	5.3	-15.6%
C/C(=N/NC(N)=S)c1cc2ccc(O)cc2oc1=O	?	10.8%	82.7%	-3.4	0.6	0.828µM*
Fc1ccc(-c2nc3nc4ccccc4nc3n2Cc2ccco2)cc1	-6.5%	-6.7%	-8.9%	125.4*	43.7*	101.6%
COc1c(NC=O)c2c(c([N+](=O)[O-])c1OC)C(=O)OC2	/	/	-1.1%	/	/	/
CCn1ncc(Br)c1C(=O)Nc1ccc(C(C)C)cc1	-7.7%[0.00184 µM]	-1.6%	9.1%	69.0*	63.7*	?
CCOC(=O)c1c(NC(=O)C2=C(C)NC(=S)NC2c2ccc(C)cc2)sc(C)c1C (stereo unspecified)	11.7µM*	10.8%	56.7%	21.2	8.2	?
Cc1ccc(NC(=O)C2CCCN(S(=O)(=O)c3c(C)noc3C)C2)cc1F (stereo unspecified)	?	3.0%	57.8%	2.5	-3.0	2.33µM*
CC1CCCCC1NC(=O)c1ccc(CSc2nc3ccncc3[nH]2)cc1 (stereo unspecified)	?	-17.0%	-3.4%	-13.2	-0.8	5.22µM*
O=C(CSc1ccc(-c2ccco2)nn1)N1CCCCC1	39.9%	-4.3%	-13.5%	62.3*	60.9*	11.9%
O=C(Nc1ccc(Cl)cc1)N1CCC(c2nc(-c3cccs3)no2)CC1	21.5%	-10.2%	1.2%	49.1*	24.0*	37.5%
COc1ccc(-c2ccc(-c3nnn(CC(C)=O)n3)cc2)cc1	176.1%	-6.4%	-2.1%	92.8*	35.0*	-1.0%
Cc1ccc(S(=O)(=O)c2nc(Cc3ccccc3)oc2N2CCOCC2)cc1	1.0%	7.5%	7.6%	/	/	79.0%
Cc1cccc(NC(=O)CSc2nc3ccccc3c3nc(CCc4c(C)n[nH]c4C)nn23)c1	7.38µM*	2.5%	-18.2%	-17.7	-0.7	18.9%
